Tcruzi prolif: inhibitors of T. cruzi proliferation; 77,000 compounds, 5.9% hits; inhibition, % at 8.34 µM; T. cruzi beta-gal in NIH3T3, GalScreen luminescence, 90 h; AID 624255;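 active = mean inhibition above about 93%, with at least 55% of replicates each passing it, limit read from the data, passing the limit was not always enough; inconclusive = only one of those two conditions holds; inactive = neither condition holds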
Pf Dd2 growth: inhibitors of Plasmodium falciparum Dd2 growth | P. falciparum Dd2 growth, SYBR Green, 72 h; stronger effect = lower value | activity change, % at 10 µM | 94,000 compounds, 2.3% hits; in the data active = activity change below about -80%; inconclusive = no clear call, values can overlap the other calls
C diff growth: C. difficile growth inhibition; Clostridium difficile clinical isolate growth, OD600, 24 h; stronger effect = lower value; growth activity, negative = inhibition, % at 16 µg/mL (by protocol); 86,000 compounds, 0.25% hits;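 active = mean growth activity at or below -80% and every replicate also at or below -80%; inconclusive = mean at or below -80% but some replicate above -80%; inactive = mean growth activity above -80%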;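 note: 0% = DMSO wells and -100% = levofloxacin 16 µg/mL wells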
Starred values were filed as active, the others as inactive; ? = inconclusive; nt = no result shown; ! = not confirmed by another sample. Sampled rows, rich in hits. Any-hit rate of the full collection: about 6.7%.

SMILES | Tcruzi prolif | Pf Dd2 growth | C diff growth
O=C(C[C@@H]1CC[C@@H]2[C@H](COC[C@H](O)CN2Cc2cccc(-c3ccncc3)c2)O1)N1CCN(c2ccccc2)CC1 | 62 | -25 | -7
COc1ccc(CN(C)C[C@@H]2OCCCC[C@H](C)Oc3ccc(NC(=O)Nc4ccc(C(F)(F)F)cc4)cc3C(=O)N([C@H](C)CO)C[C@H]2C)cc1 | 50 | -43 | -96*
N#C[C@@H]1[C@@H](c2ccc(-c3ccccc3)cc2)[C@H](CO)N1C(=O)Cc1ccccc1 | 84 | -25 | 2
CN1C(=O)c2cc(NC(=O)c3ccc(F)cc3)ccc2OC[C@H]2O[C@H](CC(=O)N3CCOCC3)CC[C@H]21 | 14 | -6 | -5
C[C@@H]1CCCCO[C@@H](CN(C)CC2CCCCC2)[C@H](C)CN([C@@H](C)CO)C(=O)c2cc(NC(=O)CCCCCC(=O)Nc3ccccc3N)ccc2O1 | 67 | -81* | -2
Cc1ccc(S(=O)(=O)Nc2ccc3c(c2)C(=O)N([C@H](C)CO)C[C@@H](C)[C@H](CN(C)S(=O)(=O)c2cccs2)OCCCC[C@H](C)O3)cc1 | nt | nt | -9
CO[C@H]1CN(C)C(=O)c2ccc(NS(=O)(=O)c3ccc(F)cc3)cc2OC[C@H](C)NC[C@@H]1C | nt | 55 | -3
COc1ccc2c3c([nH]c2c1)[C@H](CO)N(C(=O)Cc1ccccc1)CC31CCN(C)CC1 | nt | -14 | 0
O=C(c1ccccc1F)N1CC(=O)N2[C@H](C1)[C@@H](c1ccc(-c3ccc(F)cc3)cc1)[C@@H]2CO | nt | -89* | -9
COc1ccc(S(=O)(=O)Nc2ccc3c(c2)C(=O)N([C@@H](C)CO)C[C@H](C)[C@@H](CN(C)S(=O)(=O)c2ccc(C)cc2)OCCCC[C@H](C)O3)cc1 | nt | -83* | nt
C[C@@H]1CCCCO[C@@H](CN(C)S(=O)(=O)c2ccc(Cl)cc2)[C@@H](C)CN([C@H](C)CO)C(=O)c2cc(NC(=O)Nc3ccc(C(F)(F)F)cc3)ccc2O1 | 87 | -86* | 19
CCC(=O)N1CC2(CCN(C(=O)Nc3ccc(F)cc3)CC2)c2c([nH]c3cc(OC)ccc23)[C@@H]1CO | nt | -59 | -4
CO[C@H]1CN(C)C(=O)c2ccc(NC(=O)c3nc4ccccc4s3)cc2OC[C@H](C)N(Cc2ccncc2)C[C@@H]1C | nt | -93* | nt
CCCN(C)C[C@@H]1OCCCC[C@@H](C)Oc2ccc(NS(=O)(=O)c3ccc(C)cc3)cc2C(=O)N([C@H](C)CO)C[C@H]1C | 54 | -89* | 6
O=C(Nc1ccccc1F)N[C@H]1CC[C@H](CCNC(=O)C2CCOCC2)O[C@H]1CO | 0 | 16 | -5
C[C@H]1CN([C@@H](C)CO)C(=O)c2c(c3ccccc3n2C)-c2ccccc2CO[C@@H]1CN(C)C(=O)[C@@H](Cc1ccccc1)N(C)C | -9 | -15 | -9
COc1cccc(CN2C[C@@H]3N[C@H](C2)C3c2ccc(-c3ccccc3OC)cc2)c1 (some centres undefined) | nt | -28 | -97*!
C[C@@H]1CN([C@H](C)CO)C(=O)c2cc(NC(=O)Nc3cccc4ccccc34)ccc2O[C@@H](C)CCCCO[C@H]1CN(C)Cc1ccc(C(F)(F)F)cc1 | 123 | -85* | 9
C[C@@H]1CN([C@H](C)CO)S(=O)(=O)c2ccc(C#CC3CC3)cc2O[C@@H]1CN(C)CC1CCOCC1 | 48 | -5 | -2
C[C@@H]1CN([C@H](C)CO)S(=O)(=O)c2ccc(-c3cncnc3)cc2O[C@@H]1CN(C)Cc1cncnc1 | 25 | 46 | -2
C[C@@H]1CN([C@H](C)CO)C(=O)Cc2cc(N(C)C)ccc2O[C@H]1CN(C)Cc1ccc(Cl)c(Cl)c1 | 58 | 13 | nt
COc1ccc(NC(=O)N2CC(=O)N3[C@H](C2)[C@@H](c2ccc(C4=CCCC4)cc2)[C@@H]3CO)cc1 | nt | -4 | -1
C[C@H](CO)N1C[C@H](C)[C@@H](CN(C)C)Oc2ccc(NC(=O)CCCN(C)C)cc2CC1=O | 3 | 23 | 2
O=C(Cc1ccccc1)N1CC(=O)N2[C@H](CO)[C@H](c3ccc(C#CCc4ccccc4)cc3)[C@H]2C1 | nt | -89* | -15
O=C(C[C@H]1C[C@H]2c3cc(NC(=O)Nc4ccc(C(F)(F)F)cc4)ccc3O[C@H]2[C@H](CO)O1)NCc1ccccn1 | -1 | -22 | 12
C[C@H]1CN([C@@H](C)CO)C(=O)c2cccc(NS(=O)(=O)c3ccc(Cl)cc3)c2O[C@H]1CN(C)CC1CCCCC1 | 23 | 14 | 9
C[C@H]1CN([C@@H](C)CO)S(=O)(=O)c2ccc(C#Cc3ccncc3)cc2O[C@H]1CN(C)C(=O)Nc1ccc2c(c1)OCO2 | 41 | -73 | 5
C[C@@H]1CN([C@@H](C)CO)C(=O)Cc2cc(NC(=O)Nc3ccc(C(F)(F)F)cc3)ccc2O[C@H]1CN(C)S(C)(=O)=O | -66 | 8 | 6
CO[C@H]1CN(C)C(=O)c2cc(NS(=O)(=O)CC(F)(F)F)ccc2OC[C@H](C)N(Cc2ccccn2)C[C@H]1C | 65 | -31 | nt
Cc1ccc(-c2ccc3c(c2)O[C@H](CN(C)Cc2ccc(C(=O)O)cc2)[C@@H](C)CN([C@H](C)CO)S3(=O)=O)cc1 | 61 | -30 | -4

Screening data as filed in PubChem BioAssay.
